These results are taken from PubChem BioAssay.

Activity calls are given as the source filed them.

Test [1] can be described thus: compounds binding Alexa647 anti-His antibody – biochemical, small-molecule microarray, 635 nm fluorescence, artefact control for SMM control protein annotation, primary screen (AID 1128).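 Further: score merges feature fluorescence with signal-to-noise for each printed compound spot.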 The following applies: higher = more signal.
Test [2] concerns Human papillomavirus type 1a E7 protein (residues 1-88). The test is described as follows: HPV1a E7 small-molecule binders, primary screen, biochemical, small-molecule microarray, residues 1-88, 635 nm (AID 1129). As to conditions: small-molecule microarray binding, fluorescence 635 nm; higher = more signal.
In test [3] the target is Focal adhesion kinase 1 (Homo sapiens) (UniProt Q05397). As to the kind of experiment: PTK2 protein binding on printed compound slides – biochemical, small-molecule microarray, 635/667 nm fluorescence, BSA, DTT, primary screen (AID 1130).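 Further: composite of spot emission at 667 nm and signal to noise over triplicate slides.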 As to conditions: 635 nm fluorescence, higher = more signal.
For test [4], the system named is Fibrinogen (Alexa647-labelled). As to the kind of experiment: Alexa647-fibrinogen binding to printed small molecules – biochemical, small-molecule microarray, 635/667 nm fluorescence, artefact control for SMM control-protein annotation, profiling panel (AID 1131).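 Further: z-score merges 667 nm fluorescence with per-spot signal-to-noise over triplicate slides.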 The following applies: fibrinogen-A647 binding fluorescence, higher = more signal.
In test [5] the target is Follistatin (Homo sapiens) (UniProt P19883). The test is described as follows: FST protein binding to printed compounds – biochemical, small-molecule microarray, 635/667 nm fluorescence, primary screen (AID 1132). The following applies: 635 nm fluorescence, higher = more signal.
The target of test [6] is Fibroblast growth factor 2 (Homo sapiens) (UniProt P09038). As to the kind of experiment: basic fibroblast growth factor binding to printed compounds – biochemical, small-molecule microarray, 635/667 nm fluorescence, primary screen (AID 1133). The following applies: FGF2, fluorescence 635/667, higher = more signal.
Test [7] can be described thus: JC-1 mitochondrial potential readout, lung cancer cells – cell-based, A549, JC-1 fluorescence, basal, 24 h, 100 nL, profiling panel (AID 1138).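 Further: A549 lung adenocarcinoma cells under basal conditions with no added stimulus; test concentration not given here.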 The following applies: higher = more signal.
For a further test, the system named is Lefty1. The test is described as follows: Lefty1 protein binding to printed compounds – biochemical, small-molecule microarray, 635/667 nm fluorescence, primary screen (AID 1139). The following applies: fluorescence 635/667, higher = more signal.
In test [8] the test system is wheat germ agglutinin (Triticum aestivum), Alexa647-labelled. As to the kind of experiment: Alexa647-WGA lectin binding to printed small molecules – biochemical, small-molecule microarray, 635/667 nm fluorescence, artefact control for SMM control-protein annotation, profiling panel (AID 1140).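 Further: score merges 667 nm feature emission with signal to noise over triplicate slides.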 The following applies: WGA-A647 binding, 635 nm fluorescence, higher = more signal.

Test [9] addresses Luciferin 4-monooxygenase (Photinus pyralis) (UniProt P08659). The test is described as follows: inhibition of purified Photinus pyralis luciferase – biochemical, luminescence, purified enzyme, 2006 set, primary screen (AID 1141).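 Further: cell-free assay with purified firefly luciferase at 100 ng per well in PBS; test concentration not given here.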 The following applies: purified firefly luciferase, SteadyGlo luminescence, 30 min; higher = more signal, called active from +8 up or from −8 down.

Luciferin 4-monooxygenase (Photinus pyralis), sequence (P08659 whole entry, looked up): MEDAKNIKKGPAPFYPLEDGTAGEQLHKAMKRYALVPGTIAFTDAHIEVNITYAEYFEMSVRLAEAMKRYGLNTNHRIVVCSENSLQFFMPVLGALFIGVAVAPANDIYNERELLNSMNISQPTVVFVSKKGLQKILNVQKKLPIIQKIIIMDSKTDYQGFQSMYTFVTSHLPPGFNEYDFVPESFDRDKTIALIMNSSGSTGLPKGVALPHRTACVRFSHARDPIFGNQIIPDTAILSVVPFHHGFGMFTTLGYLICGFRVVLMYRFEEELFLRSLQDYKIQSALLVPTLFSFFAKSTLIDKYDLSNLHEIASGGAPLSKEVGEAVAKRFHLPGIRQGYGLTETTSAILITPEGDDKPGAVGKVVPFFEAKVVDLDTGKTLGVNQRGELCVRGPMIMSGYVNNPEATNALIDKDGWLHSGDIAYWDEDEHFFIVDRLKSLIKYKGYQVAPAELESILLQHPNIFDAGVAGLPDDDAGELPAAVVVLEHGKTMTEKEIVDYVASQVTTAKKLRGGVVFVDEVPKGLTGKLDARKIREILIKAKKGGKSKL
Fibroblast growth factor 2 (Homo sapiens), sequence (P09038 whole entry, looked up): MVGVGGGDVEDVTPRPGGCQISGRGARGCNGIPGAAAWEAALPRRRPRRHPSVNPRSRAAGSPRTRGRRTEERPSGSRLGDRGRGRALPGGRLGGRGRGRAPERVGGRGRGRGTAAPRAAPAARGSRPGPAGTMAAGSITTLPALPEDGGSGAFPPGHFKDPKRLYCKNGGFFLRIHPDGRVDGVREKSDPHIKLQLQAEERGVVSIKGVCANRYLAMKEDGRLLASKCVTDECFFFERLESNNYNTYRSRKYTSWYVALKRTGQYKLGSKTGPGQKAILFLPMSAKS
Focal adhesion kinase 1 (Homo sapiens), sequence (Q05397 whole entry, looked up): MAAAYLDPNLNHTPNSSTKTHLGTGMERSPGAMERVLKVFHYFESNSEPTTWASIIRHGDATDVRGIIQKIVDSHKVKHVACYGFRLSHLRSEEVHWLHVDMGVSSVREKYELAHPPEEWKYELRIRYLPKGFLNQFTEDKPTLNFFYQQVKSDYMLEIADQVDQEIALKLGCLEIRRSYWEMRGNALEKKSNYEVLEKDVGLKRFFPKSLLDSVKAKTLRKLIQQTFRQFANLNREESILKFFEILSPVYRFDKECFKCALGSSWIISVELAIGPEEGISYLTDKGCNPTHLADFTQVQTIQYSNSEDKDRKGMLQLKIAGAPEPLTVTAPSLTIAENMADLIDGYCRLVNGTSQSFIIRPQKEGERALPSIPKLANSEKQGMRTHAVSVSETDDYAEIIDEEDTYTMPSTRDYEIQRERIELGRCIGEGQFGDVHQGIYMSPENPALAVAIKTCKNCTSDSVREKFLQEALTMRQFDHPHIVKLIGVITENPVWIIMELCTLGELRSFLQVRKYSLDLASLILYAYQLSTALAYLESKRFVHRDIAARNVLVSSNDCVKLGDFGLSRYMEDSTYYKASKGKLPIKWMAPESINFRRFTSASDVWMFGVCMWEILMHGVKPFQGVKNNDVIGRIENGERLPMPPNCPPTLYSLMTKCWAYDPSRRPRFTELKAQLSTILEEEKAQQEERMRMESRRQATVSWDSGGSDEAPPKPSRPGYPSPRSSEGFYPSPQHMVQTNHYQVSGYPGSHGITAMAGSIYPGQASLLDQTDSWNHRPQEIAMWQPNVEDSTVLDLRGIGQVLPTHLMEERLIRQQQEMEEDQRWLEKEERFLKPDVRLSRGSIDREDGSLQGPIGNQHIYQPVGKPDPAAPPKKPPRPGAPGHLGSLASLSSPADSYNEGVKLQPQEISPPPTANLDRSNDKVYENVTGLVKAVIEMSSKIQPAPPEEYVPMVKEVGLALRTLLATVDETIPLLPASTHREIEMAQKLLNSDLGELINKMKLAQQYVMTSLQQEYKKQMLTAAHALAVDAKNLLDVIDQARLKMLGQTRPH
Follistatin (Homo sapiens), sequence (P19883 whole entry, looked up): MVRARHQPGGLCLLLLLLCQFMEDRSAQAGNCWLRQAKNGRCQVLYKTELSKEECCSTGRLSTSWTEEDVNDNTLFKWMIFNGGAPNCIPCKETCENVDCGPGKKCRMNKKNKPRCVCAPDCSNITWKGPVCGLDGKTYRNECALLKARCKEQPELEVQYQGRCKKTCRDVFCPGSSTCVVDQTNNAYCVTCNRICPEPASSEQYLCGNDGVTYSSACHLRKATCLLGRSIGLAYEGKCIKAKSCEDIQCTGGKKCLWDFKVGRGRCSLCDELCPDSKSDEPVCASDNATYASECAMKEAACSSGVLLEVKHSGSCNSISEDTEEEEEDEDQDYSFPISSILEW

Regarding `COC(=O)CC=C[C@@H](C)[C@@H](C=NOC[C@H]1O[C@H](c2ccccc2)C=C[C@@H]1Oc1ccc(OC)cc1)OC`, the composite z-score in test [1] is 0.162; in [2], -0.499; in test [3], -0.103; in test [4], -0.313; in test [5] it was 0.22; in test [6], -0.435. Also, the composite z-score in the test on Lefty1 was -0.0398; in test [8], -0.0524. Further, the results for the z-score in [7] and in test [9] were 0.0691 and 0.4 (inactive), respectively.

Regarding `Cc1cc2c(c(=O)o1)[C@@H](O)[C@H]1O[C@H]1C2=O`, the composite z-score is 0.432 in test [1]; 0.281 in [2]; 0.123 in [3]; -0.116 in test [4]; 0.629 in test [5]; 0.374 in [6]. Moreover, the composite z-score in the test with Lefty1 was found to be 1.32; in test [8], 0.201. Besides, the z-score is -1.32 in test [7] and 0.476 (inactive) in test [9].

Consider `COC(=O)CC=C[C@@H](C)[C@@H](C=NO[C@@H](C)c1cn([C@H](CO)Cc2ccccc2)nn1)NS(=O)(=O)c1ccc(C)cc1`, for which the composite z-score came to 1.56 in test [1]; 0.332 in test [2]; 0.265 in test [3]; 0.982 in test [4]; 0.95 in [5]; 0.459 in test [6]. Moreover, the composite z-score amounted to 0.681 in the test on Lefty1 and 0.0187 in [8]. Also, the z-score in [7] is -0.517; in [9] it was -1.28 (inactive).

Consider `C[C@@H](c1ccccc1)N1C(=O)[C@H]2[C@H]3[C@H](O)[C@H](O)CC(=NOCc4ccccc4)[C@H]3CC[C@H]2C1=O`, for which the composite z-score in [1] is 1.2; in test [2], 1.17; in [3] it was 0.0785; in test [4], 0.823; in test [5], 0.287; in [6], 0.181. Further, the composite z-score in the test on Lefty1 turned out to be 0.295; in [8], 0.0559. Further, the values for the z-score in test [7] and in [9] were 1.06 and 0.0057 (inactive), respectively.

For the compound `CCC(=O)[C@@]1(O)C(=O)N2C(=C3C(=O)OCC[C@@H]31)N(Cc1ccccc1)C(C)=C(C(=O)OC)[C@H]2c1ccccc1`, the composite z-score amounted to 0.188 in test [1]; 0.405 in test [2]; 1.08 in test [3]; 0.375 in test [4]; 0.538 in test [5]; 0.465 in test [6]. Further, the composite z-score with Lefty1 is 0.436; in test [8] it was 0.0183. The figures for the z-score in test [7] and in test [9] were 0.523 and -0.901 (inactive), respectively.

`COc1ccc(COC(=O)NN=C2C[C@@H](O)[C@@H](O)[C@@H]3[C@@H]4C(=O)N(c5cccc(Oc6ccccc6)c5)C(=O)[C@@H]4CC[C@@H]23)cc1`: the composite z-score in test [1] is 0.177; in test [2], -0.181; in [3], -0.0032; in [4] it was 0.238; in test [5] it was -0.823; in test [6], -0.415. Also, the composite z-score was -0.282 in the test on Lefty1 and 0.485 in test [8]. The z-score in [7] was -0.201; in test [9] it was 0.891 (inactive).

As to `CCCCC#C[C@@H]1C=C[C@H](Oc2cc(OC)c(OC)c(OC)c2)[C@@H](COC(=O)OCC)O1`, the composite z-score in test [1] was 0.054; in test [2] it was -0.637; in test [3], -0.253; in test [4] it was 0.388; in [5] it was 0.135; in test [6], 0.265. Besides, the figures for the composite z-score (with Lefty1; in test [8]) were 0.386 and -0.0925, respectively. Further, the z-score in test [7] was 2.36; in test [9], -1.12 (inactive).

Take `CON=C1[C@H]2CCn3c(=O)n(-c4ccccc4)c(=O)n3[C@H]2[C@H](O)[C@@H]2O[C@H]12`: the composite z-score in [1] came to 1.95; in [2], 0.574; in [3] it was 0.295; in [4], 0.148; in test [5], 0.743; in [6], 0.986. For the same compound, the composite z-score worked out at 0.695 in the test on Lefty1 and 0.168 in [8]. Further, the z-score is 0.758 in test [7] and -2.49 (inactive) in [9].

As to `COCCNC(=O)OCC1CCCC2(CC(OC(=O)NCc3ccc4c(c3)OCO4)CC(CCC(=O)N[C@@H](C)C(=O)OC)O2)O1` (stereo not given in full), the composite z-score was found to be 0.721 in test [1]; 0.885 in test [2]; 0.136 in [3]; 0.592 in test [4]; 0.752 in [5]; 1.13 in test [6]. Also, the composite z-score in the test with Lefty1 was 1.3; in test [8], 0.139. In addition, the z-score is -0.397 in [7] and 0.89 (inactive) in test [9].

Consider `O=C1C=C[C@@H](O)[C@@H]2[C@@H]3C(=O)N(C[C@@H]4CCCO4)C(=O)[C@@H]3CC[C@@H]12`, for which the composite z-score in [1] came out at 0.518; in [2], 0.686; in test [3], 0.18; in test [4], 0.418; in test [5] it was 0.23; in test [6], 0.535. Further, the composite z-score with Lefty1 stood at 0.756; in test [8], 0.221. The z-score in test [7] is -0.117; in test [9], -0.0563 (inactive).

On to `C[C@@H]1CC[C@H]2C(=O)O[C@@H](Cc3ccccc3)CN2[C@H]1c1ccc(Br)cc1`, for which the composite z-score in [1] is 2.07; in test [2], 0.688; in test [3] it was 0.217; in test [4], 0.376; in test [5], 0.397; in test [6], 0.297. The values for the composite z-score (in the test on Lefty1; in [8]) were 0.495 and 0.526, respectively. Further, the results for the z-score in test [7] and in test [9] were 0.362 and 0.178 (inactive), respectively.

`CC(C)CON=C1C[C@@H](O)[C@@H](O)[C@@H]2[C@@H]3C(=O)N(Cc4ccc5c(c4)OCO5)C(=O)[C@@H]3CC[C@H]12`: the composite z-score worked out at 0.193 in test [1]; 0.689 in test [2]; 0.0874 in test [3]; 0.237 in [4]; 0.707 in [5]; 0.914 in [6]. The composite z-score in the test on Lefty1 is 0.831; in [8], -0.0178. For the same compound, the z-score in test [7] was -0.72; in test [9], 1.26 (inactive).

Take `CC(CCN1CCCCc2nc(C)c(C)cc21)=NOC[C@@H](O)COCc1ccco1`: the composite z-score is 0.111 in [1]; -0.91 in test [2]; 0.0817 in test [3]; -0.426 in test [4]; 1.42 in [5]; 1.98 in [6]. Also, the composite z-score is 1.68 in the test with Lefty1 and -0.466 in [8]. The z-score in test [7] was 0.143; in test [9], 0.357 (inactive).
